In PubChem BioAssay AID1159580 (chemical genetic matrix, 2015):
Out of some 5,500 compounds screened, about 2,000 (36%) were called active. About 18% were inconclusive and are not listed. Cut-off read from the data, not from the text of the source: active = normalized growth mostly below about 0.91 (no sharp cut-off); inconclusive = no clear call, values can overlap the other calls; inactive = mostly above about 0.92. The list shows a part of the results.

Test: chemical genetic growth profiling, strain panel (AID 1159580);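 note: tested at 20 µM; growth read once vehicle control cultures reached saturation at 30 °C; 1 = growth at the plate median or of vehicle wells; lower values mean less growth of the strain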
Details: growth OD
[1] = S. cerevisiae deletion strains, locus YHR030C, strain SLT2, stronger effect = lower value
[2] = S. cerevisiae deletion strains, locus YJL095W, strain BCK1, stronger effect = lower value
[3] = S. cerevisiae deletion strains, locus YAL013W, strain DEP1, stronger effect = lower value
[4] = S. cerevisiae deletion strains, locus YBR021W, strain FUR4, stronger effect = lower value
[5] = S. cerevisiae deletion strains, locus YBR229C, strain ROT2, stronger effect = lower value
[6] = S. cerevisiae deletion strains, locus YCL029C, strain bik1, stronger effect = lower value
[7] = S. cerevisiae deletion strains, locus YDL035C, strain GPR1, stronger effect = lower value
[8] = S. cerevisiae deletion strains, locus YDL074C, strain BRE1, stronger effect = lower value
[9] = S. cerevisiae deletion strains, locus YDL101C, strain DUN1, stronger effect = lower value
[10] = S. cerevisiae deletion strains, locus YDL185W, strain tfp1, stronger effect = lower value
[11] = S. cerevisiae deletion strains, locus YDL192W, strain arf1, stronger effect = lower value
[12] = S. cerevisiae deletion strains, locus YDR101C, strain arx1, stronger effect = lower value
[13] = S. cerevisiae deletion strains, locus YDR162C, strain NBP2, stronger effect = lower value
[14] = S. cerevisiae deletion strains, locus YDR318W, strain mcm21, stronger effect = lower value
[15] = S. cerevisiae deletion strains, locus YDR388W, stronger effect = lower value
[16] = S. cerevisiae deletion strains, locus YDR502C, strain sam2, stronger effect = lower value
[17] = S. cerevisiae deletion strains, locus YEL061C, strain CIN8, stronger effect = lower value
[18] = S. cerevisiae deletion strains, locus YER110C, stronger effect = lower value
[19] = S. cerevisiae deletion strains, locus YER155C, strain BEM2, stronger effect = lower value
[20] = S. cerevisiae deletion strains, locus YER167W, strain BCK2, stronger effect = lower value
[21] = S. cerevisiae deletion strains, locus YGL078C, strain dbp3, stronger effect = lower value
[22] = S. cerevisiae deletion strains, locus YGL086W, strain mad1, stronger effect = lower value
[23] = S. cerevisiae deletion strains, locus YGL248W, strain PDE1, stronger effect = lower value
[24] = S. cerevisiae deletion strains, locus YGR135W, strain pre9, stronger effect = lower value
[25] = S. cerevisiae deletion strains, locus YGR252W, strain gcn5, stronger effect = lower value
[26] = S. cerevisiae deletion strains, locus YHR079C, strain IRE1 (second series), stronger effect = lower value
[27] = S. cerevisiae deletion strains, locus YHR094C, strain hxt1, stronger effect = lower value
[28] = S. cerevisiae deletion strains, locus YHR129C, strain ARP1, stronger effect = lower value
[29] = S. cerevisiae deletion strains, locus YHR200W, strain rpn10, stronger effect = lower value
[30] = S. cerevisiae deletion strains, locus YIL066C, strain RNR3, stronger effect = lower value
[31] = S. cerevisiae deletion strains, locus YIL073C, strain SPO22, stronger effect = lower value
[32] = S. cerevisiae deletion strains, locus YIL125W, strain kgd1, stronger effect = lower value
[33] = S. cerevisiae deletion strains, locus YIR030C, strain dcg1, stronger effect = lower value
[34] = S. cerevisiae deletion strains, locus YJL134W, strain LCB3, stronger effect = lower value
[35] = S. cerevisiae deletion strains, locus YJL168C, strain set2, stronger effect = lower value
[36] = S. cerevisiae deletion strains, locus YJL187C, strain SWE1 (second series), stronger effect = lower value
[37] = S. cerevisiae deletion strains, locus YJR043C, strain POL32, stronger effect = lower value
[38] = S. cerevisiae deletion strains, locus YKL009W, strain mrt4, stronger effect = lower value
[39] = S. cerevisiae deletion strains, locus YKL068W, stronger effect = lower value
[40] = S. cerevisiae deletion strains, locus YKL085W, strain MDH1 (second series), stronger effect = lower value
[41] = S. cerevisiae deletion strains, locus YKL085W, strain MDH1, stronger effect = lower value
[42] = S. cerevisiae deletion strains, locus YKL190W, strain CNB1, stronger effect = lower value
[43] = S. cerevisiae deletion strains, locus YKR001C, strain vps1, stronger effect = lower value
[44] = S. cerevisiae deletion strains, locus YLR039C, strain RIC1, stronger effect = lower value
[45] = S. cerevisiae deletion strains, locus YLR058C, strain SHM2, stronger effect = lower value
[46] = S. cerevisiae deletion strains, locus YLR102C, strain apc9, stronger effect = lower value
[47] = S. cerevisiae deletion strains, locus YLR262C, strain YPT6, stronger effect = lower value
[48] = S. cerevisiae deletion strains, locus YLR268W, strain sec22, stronger effect = lower value
[49] = S. cerevisiae deletion strains, locus YLR330W, strain CHS5, stronger effect = lower value
[50] = S. cerevisiae deletion strains, locus YLR342W, strain FKS1 (second series), stronger effect = lower value
[51] = S. cerevisiae deletion strains, locus YLR371W, strain rom2, stronger effect = lower value
[52] = S. cerevisiae deletion strains, locus YLR418C, strain cdc73, stronger effect = lower value
[53] = S. cerevisiae deletion strains, locus YML016C, strain PPZ1, stronger effect = lower value
[54] = S. cerevisiae deletion strains, locus YML032C, strain rad52, stronger effect = lower value
[55] = S. cerevisiae deletion strains, locus YML124C, strain tub3, stronger effect = lower value
[56] = S. cerevisiae deletion strains, locus YMR078C, strain ctf18, stronger effect = lower value
[57] = S. cerevisiae deletion strains, locus YMR223W, strain ubp8, stronger effect = lower value
[58] = S. cerevisiae deletion strains, locus YMR307W, strain GAS1, stronger effect = lower value
[59] = S. cerevisiae deletion strains, locus YNL067W, strain RPL9B, stronger effect = lower value
[60] = S. cerevisiae deletion strains, locus YNL233W, strain BNI4, stronger effect = lower value
[61] = S. cerevisiae deletion strains, locus YNL250W, strain rad50, stronger effect = lower value
[62] = S. cerevisiae deletion strains, locus YNL271C, strain bni1, stronger effect = lower value
[63] = S. cerevisiae deletion strains, locus YNL298W, strain CLA4, stronger effect = lower value
[64] = S. cerevisiae deletion strains, locus YNL307C, strain MCK1, stronger effect = lower value
[65] = S. cerevisiae deletion strains, locus YNL322C, strain KRE1, stronger effect = lower value
[66] = S. cerevisiae deletion strains, locus YNR052C, strain pop2, stronger effect = lower value
[67] = S. cerevisiae deletion strains, locus YOL012C, strain htz1
[68] = S. cerevisiae deletion strains, locus YOL147C, strain pex11, stronger effect = lower value
[69] = S. cerevisiae deletion strains, locus YOR061W, strain CKA2, stronger effect = lower value
[70] = S. cerevisiae deletion strains, locus YOR069W, strain VPS5, stronger effect = lower value
[71] = S. cerevisiae deletion strains, locus YOR136W, strain idh2, stronger effect = lower value
[72] = S. cerevisiae deletion strains, locus YOR144C, strain elg1, stronger effect = lower value
[73] = S. cerevisiae deletion strains, locus YOR184W, strain ser1, stronger effect = lower value
[74] = S. cerevisiae deletion strains, locus YOR316C, strain cot1, stronger effect = lower value
[75] = S. cerevisiae deletion strains, locus YPL055C, strain LGE1, stronger effect = lower value
[76] = S. cerevisiae deletion strains, locus YPR119W, strain clb2, stronger effect = lower value
[77] = S. cerevisiae deletion strains, locus YPR141C, strain kar3, stronger effect = lower value
[78] = S. cerevisiae deletion strains, locus YPR163C, strain tif3, stronger effect = lower value
[79] = S. cerevisiae deletion strains, locus YPR167C, strain met16, stronger effect = lower value
[80] = S. cerevisiae deletion strains, strain wtn01, stronger effect = lower value

Measured: normalized growth

CC(C)CCCC(C)C1CCC2C3CC[C@H]4C[C@H](O)CC[C@]4(C)C3CC[C@]12C (stereo partly specified)
inactive: [1] 0.98 | S. cerevisiae deletion strains, locus YHR079C, strain IRE1, stronger effect = lower value 0.985 | [2] 0.992 | S. cerevisiae deletion strains, locus YJR066W, strain TOR1, stronger effect = lower value 0.919 | S. cerevisiae deletion strains, locus YLR113W, strain HOG1, stronger effect = lower value 0.985 | S. cerevisiae deletion strains, locus YNL183C, strain NPR1, stronger effect = lower value 0.916 | S. cerevisiae deletion strains, locus YOR231W, strain MKK1, stronger effect = lower value 0.991 | S. cerevisiae deletion strains, locus YPL256C, strain CLN2, stronger effect = lower value 0.981

CC(C)CCCC(C)C1CCC2C3CC[C@H]4C[C@@H](O)CC[C@]4(C)C3CC[C@]12C (stereo partly specified)
inactive: [3] 1 | [4] 1 | [5] 1.01 | [6] 1.03 | [7] 1 | [8] 1.02 | [9] 1.01 | [10] 1.01 | [11] 1.01 | [12] 1.04 | [13] 0.987 | [14] 0.984 | [15] 0.997 | [16] 1.03 | [17] 0.995 | [18] 1 | [19] 0.997 | [20] 0.997 | [21] 1.02 | [22] 1.03 | [23] 1 | [24] 0.99 | S. cerevisiae deletion strains, locus YGR229C, strain SMI1, stronger effect = lower value 1 | [25] 0.96 | [1] 0.996 | [26] 0.995 | [27] 0.995 | [28] 1.01 | [29] 1.01 | [30] 1 | [31] 1.02 | [32] 1.01 | [33] 1 | [2] 0.997 | [34] 1.01 | [35] 1 | [36] 1.01 | [37] 0.988 | [38] 0.997 | [39] 0.999 | [40] 0.994 | [41] 0.994 | [42] 0.994 | [43] 1.01 | [44] 1.05 | [45] 0.987 | [46] 1.01 | [47] 1.08 | [48] 1.04 | [49] 0.989 | [50] 1.01 | [51] 1 | [52] 1.01 | [53] 1.01 | [54] 0.975 | [55] 0.996 | [56] 1 | [57] 0.989 | S. cerevisiae deletion strains, locus YMR263W, strain SAP30, stronger effect = lower value 0.999 | [58] 1.06 | [59] 1.01 | S. cerevisiae deletion strains, locus YNL128W, strain TEP1, stronger effect = lower value 0.972 | [60] 1.01 | [61] 0.997 | [62] 1.01 | [63] 1 | [64] 1.01 | [65] 0.998 | [66] 0.996 | [67] 1.64 | [68] 1 | [69] 0.997 | [70] 1 | [71] 1.01 | [72] 1 | [73] 1.03 | [74] 1 | [75] 0.992 | S. cerevisiae deletion strains, locus YPL241C, strain CIN2, stronger effect = lower value 0.99 | [76] 0.998 | [77] 1 | [78] 1 | [79] 0.994 | [80] 1.04 | S. cerevisiae strains, strain wild type, stronger effect = lower value 0.976

CC(C)CCCC(C)[C@H]1CCC2C3CC[C@@H]4C[C@H](O)CC[C@]4(C)C3CC[C@@]21C (stereo partly specified)
inactive: [3] 1.04 | [4] 0.992 | [5] 1 | [6] 1.02 | [7] 1.02 | [8] 1.01 | [9] 1.01 | [10] 1.02 | [11] 1 | [12] 0.991 | [13] 1.03 | [14] 1.01 | [15] 1 | [16] 0.999 | [17] 1 | [18] 1.01 | [19] 1 | [20] 1.02 | [21] 1 | [22] 1 | [23] 1.01 | [24] 1.01 | [25] 0.985 | [1] 1.01 | [26] 0.997 | [27] 1.01 | [28] 1 | [29] 1 | [30] 1.03 | [31] 1.03 | [32] 0.999 | [33] 1 | [2] 1.01 | [34] 1.01 | [35] 0.994 | [36] 1.01 | [37] 1.01 | S. cerevisiae deletion strains, locus YJR075W, strain HOC1, stronger effect = lower value 1 | [38] 1.02 | [39] 1 | [40] 1.01 | [41] 1.01 | [42] 1.01 | [43] 0.998 | [44] 1.06 | [45] 1 | [46] 1 | [47] 1.06 | [48] 0.999 | [49] 1.01 | [50] 1.01 | [51] 1.02 | [52] 0.978 | [53] 1.01 | [54] 1 | [55] 1 | [56] 1 | [57] 1.01 | [58] 1.07 | [59] 1.01 | S. cerevisiae deletion strains, locus YNL153C, strain GIM3, stronger effect = lower value 1.01 | [60] 1.01 | [61] 1 | [62] 1.01 | [63] 1 | [64] 1.01 | [65] 1.01 | [66] 0.999 | S. cerevisiae deletion strains, locus YOL006C, strain TOP1, stronger effect = lower value 1.04 | [67] 0.869 | [68] 0.991 | [69] 1.01 | [70] 1.01 | [71] 0.994 | [72] 0.987 | [73] 0.989 | [74] 1 | [75] 1.01 | [76] 1 | [77] 1.02 | [78] 1.01 | [79] 1 | [80] 1
